From ChEMBL document CHEMBL3988442, “University of Dundee, Small-Polar-MMV Screening Library” (2021)
The campaign covered roughly 38,000 compounds. About 1,200 (3.2%) showed an effect of 50% or more. The median lay at about -58%. The list comes from a sample in which strong results are over-represented; it also holds similar structures and randomly drawn compounds.

Tested on: Plasmodium falciparum
Test: Calibr Malaria Delayed Death Assay SOP
Assay type: functional, organism-based
Set-up: scale not given: in the data most compounds retested in dose-response had high values
Details: concentration 4.99e-06 (unit not given; other assays of the set use mol/L)

In order of falling “Percent Effect” value:
1. CN(C)CCNC(=O)C1Cc2nc(-c3ccccc3)sc2N1CC1CC1.O=C(O)C(F)(F)F (centres undefined)  89.72%
2. Cc1cccc(CNC(CN2CCN(C)CC2)c2ccccc2)c1 (centres undefined)  83.13%
3. O=C(NC1CC1)C1CCN(c2cccc(C(F)(F)F)n2)CC1  78.5%
4. O=S(=O)(Cc1ccccc1Cl)NCCCN1CCCC1  78.29%
5. O=S(=O)(NCCCN1CCCC1)c1cc(F)cc(F)c1  66.12%
6. CC1CCN(CCCNS(=O)(=O)c2cc(F)cc(F)c2)CC1.Cl  61.9%
7. CC1CCN(CCCNS(=O)(=O)c2cccc(F)c2)CC1.Cl  53.06%
8. COc1cccc(C2(C(=O)NC3CCc4nccn4C3)CCCC2)c1 (centres undefined)  52%
9. COc1ccc(C2(C(=O)NC3CCc4nccn4C3)CCCC2)cc1 (centres undefined)  46.07%
10. CC(C)c1cccc(S(=O)(=O)NCCCN2CCC(O)CC2)c1  31.74%
11. CC1CCN(CCCNS(=O)(=O)Cc2ccccc2F)CC1  25.53%
12. Cc1ccccc1CS(=O)(=O)NCCCN1CCCC1  22.31%
13. O=S(=O)(Cc1ccccc1F)NCCCN1CCCCC1  18.19%
14. O=C(NC1CC1)C1CCCN(c2cccc(C(F)(F)F)n2)C1 (centres undefined)  11.64%
15. CN(C)CCNC(=O)C1Cc2nc(-c3ccsc3)sc2N1CC1CC1.O=C(O)C(F)(F)F (centres undefined)  9.733%
16. O=C(Nc1cccnc1N1CCSCC1)c1ccc2c(c1)CCC2  -3.12%
17. O=C(O)C(F)(F)F.O=S(=O)(C1CC1)N1CCC2(CCCN(c3ncccn3)C2)C1 (centres undefined)  -10.57%
18. Cc1nc(C(=O)N2CC[C@@]3(C[C@H](NS(C)(=O)=O)CCO3)C2)cs1  -13.09%
19. COCCN1CCC(NCc2cccc(C)c2)C1 (centres undefined)  -16.89%
20. Cl.Cl.OC(CN1CCN(Cc2ccc(F)c(F)c2)CC1)C1CC1 (centres undefined)  -18%
21. CN1C[C@H](O)[C@]2(CCN(C(=O)NCc3ccccc3)C2)S1(=O)=O  -19.04%
22. O=C(NC1CCN(c2cccc(C(F)(F)F)n2)CC1)C1CC1  -20.01%
23. COc1cccc(CNC(=O)N2CCN(Cc3cc(C)on3)CC2)c1  -21.77%
24. CCC[C@H]1CN(C(=O)c2ccc3[nH]c(CO)nc3c2)C[C@@H]1N  -26.19%
25. Cc1ccc2nc(C(=O)N3CC(c4cccnc4)C3)cn2c1  -27.83%
26. c1cc2occc2c(N2CCCC(c3nncn3C3CC3)C2)n1 (centres undefined)  -31.64%
27. Cc1csc(NC(=O)C2CCN(Cc3cccc4c3OCCO4)CC2)n1  -33.92%
28. COc1cccc(C(=O)N2CCN(CC(O)c3ccccc3)CC2)c1 (centres undefined)  -38.78%
29. CC(C)Cc1nc(NC(=O)c2cccnc2)n[nH]1  -46.29%
30. CN(C)CCOCc1cncc2c1CCN(C(=O)C1CCOCC1)C2.O=C(O)C(F)(F)F.O=C(O)C(F)(F)F  -70.85%
31. CC(=O)N1CCC(C(=O)NCCc2c[nH]c3cc(C)ccc23)CC1  -74.03%
32. O=C(CCc1cc2n(n1)CCCN(CCc1ccccc1)C2)NC1CC1  -74.1%
33. CC(C)N1CCCC2(CCN(c3nccc(C(F)(F)F)n3)C2)C1=O (centres undefined)  -74.1%
34. Cc1cnccc1-c1cc(NCCO)nc2[nH]ccc12  -75.39%
35. CCc1ccc(OCCn2cccn2)cc1  -75.63%
36. CS(=O)(=O)N1CCc2c(cccc2NC(=O)NC2CCCC2)C1  -76.44%
37. CC(C)NC(=O)c1noc2c1CN(Cc1cnn(C)c1)CC2  -77.7%
38. CC(=O)N1CCN(CCNS(=O)(=O)c2cccc(F)c2)CC1  -79.38%
39. CC(C)c1nc(C2CCCN(c3nccc(C(F)(F)F)n3)C2)no1 (centres undefined)  -82.41%
40. Cc1ccc(NC(=O)N2CC[C@@H](O)C2)c(-c2nc(C3CC3)no2)c1  -83.22%
41. CCO[C@H]1CC[C@H]2[C@H]1OCCN2C(=O)CC1=CCCCC1  -84.2%
42. CS(=O)(=O)c1ccccc1-n1cc(NC(=O)CC2C=CCC2)cn1 (centres undefined)  -87.45%
43. Cc1cc(F)c(S(=O)(=O)NCCCN2CCC(O)CC2)cc1F  -91.17%
44. CN1CCN(CC(NCc2ccc(F)cc2)c2ccccc2)CC1 (centres undefined)  -91.46%
45. O=C(NC(CN1CCCC1)c1ccccc1)c1c(O)cc(F)cc1F (centres undefined)  -93.48%
46. CCN1C(=O)C(C#N)=C(C)/C(=C/C2=Cc3ccccc3OC2)C1=O  -95.4%
47. CC1c2ncc(Cn3cccn3)n2CCN1Cc1ccccn1.O=C(O)C(F)(F)F.O=C(O)C(F)(F)F (centres undefined)  -97.72%
48. Cn1cnc(S(=O)(=O)NCCCN2CCCCCC2)c1Cl  -99.75%
49. CC(C)c1nccc(CN2CCC(c3nc4ccccc4n3C)CC2)n1  -101.6%
50. CN1CCN(CC(NCc2cccc(O)c2)c2ccccc2)CC1 (centres undefined)  -102.1%
51. CN1Cc2cc(F)ccc2N(CC(C)(C)O)CCC1=O  -102.4%
52. O=C(O)C(F)(F)F.O=C(O)C(F)(F)F.O=C(O)C(F)(F)F.O=C(c1ccncc1)N1CCN(Cc2cccnc2)c2ncccc2C1  -102.4%
53. O=C(Nc1cc(C(F)(F)F)c[nH]c1=O)C1CCCO1 (centres undefined)  -102.8%
54. CO[C@H]1CN(C(=O)OC(C)(C)C)CC1NCc1cc[nH]c1 (some centres undefined)  -107.9%
55. Cc1ccc(CNC(CN2CCN(C)CC2)c2ccccc2)cc1C (centres undefined)  -112.6%
56. NC(=O)CS(=O)(=O)Cc1csc(-c2ccc(F)cc2)n1  -114.2%
57. CS(=O)(=O)C1(C(=O)NC2CCc3nccn3C2)CCCC1 (centres undefined)  -116.8%
58. CC(=O)N1CCOC2(CCCN(C(=O)c3ccc(Cl)cc3)C2)C1 (centres undefined)  -118.1%
59. CC(=O)N1CCN(CCNS(=O)(=O)c2cc(F)cc(F)c2)CC1  -120.9%
60. CN(Cc1cccs1)Cc1nnsc1Cl  -133.9%
61. CN(C)C(=O)N1CCC2(CCCN(c3ncccn3)C2)C1.O=C(O)C(F)(F)F (centres undefined)  -156.2%
62. O=C(Nc1cccnc1)C1Cc2nc(-c3ccsc3)sc2N1CC1CC1.O=C(O)C(F)(F)F (centres undefined)  -160.3%
63. NC(=O)CN1CC2(CCC1=O)CCN(C(=O)c1ccccc1F)CC2  -172.5%
64. COCCn1ccc2c(C(=O)Nc3nc4c(s3)CCC4)cccc21  -233.3%
